Measurements reported in PubChem BioAssay AID1159580 (chemical genetic matrix, 2015).
Several values for one entry are separate records, joined by “and”; a condition that tells them apart may be missing. Equal entries are not always repeated. Out of some 5,500 compounds screened, about 2,000 (36%) were called active. About 18% were inconclusive and are not listed. Cut-off read from the data, not from the text of the source: active = normalized growth mostly below about 0.91 (no sharp cut-off); inconclusive = no clear call, values can overlap the other calls; inactive = mostly above about 0.92. The list shows a part of the results.

Test: chemical genetic growth profiling, strain panel (AID 1159580);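 note: tested at 20 µM; growth read once vehicle control cultures reached saturation at 30 °C; 1 = growth at the plate median or of vehicle wells; lower values mean less growth of the strain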
Conditions: growth OD

Measured: normalized growth

CCCOc1ccccc1-c1nc2n[nH]nc2c(=O)[nH]1
inactive: S. cerevisiae deletion strains, locus YJL187C, strain SWE1 (second series), active compounds read low 0.992 | S. cerevisiae deletion strains, locus YJL187C, strain SWE1, active compounds read low 1 | S. cerevisiae deletion strains, locus YJR043C, strain POL32, active compounds read low 0.995 | S. cerevisiae deletion strains, locus YJR075W, strain HOC1, active compounds read low 0.979 | S. cerevisiae deletion strains, locus YKL009W, strain mrt4, active compounds read low 1 | S. cerevisiae deletion strains, locus YKL068W, active compounds read low 0.999 | S. cerevisiae deletion strains, locus YKL085W, strain MDH1 (second series), active compounds read low 1 | S. cerevisiae deletion strains, locus YKL085W, strain MDH1, active compounds read low 1 | S. cerevisiae deletion strains, locus YKL160W, strain elf1, active compounds read low 0.974 | S. cerevisiae deletion strains, locus YKL190W, strain CNB1, active compounds read low 1 | S. cerevisiae deletion strains, locus YKR001C, strain vps1, active compounds read low 1.01 | S. cerevisiae deletion strains, locus YKR026C, strain gcn3, active compounds read low 1 | S. cerevisiae deletion strains, locus YKR091W, strain srl3, active compounds read low 1 | S. cerevisiae deletion strains, locus YLL001W, strain dnm1, active compounds read low 0.995 | S. cerevisiae deletion strains, locus YLL026W, active compounds read low 1.01 | S. cerevisiae deletion strains, locus YLL041C, strain sdh2, active compounds read low 0.994 | S. cerevisiae deletion strains, locus YLR027C, strain aat2, active compounds read low 1.01 | S. cerevisiae deletion strains, locus YLR039C, strain RIC1, active compounds read low 1.05 | S. cerevisiae deletion strains, locus YLR058C, strain SHM2, active compounds read low 0.997 | S. cerevisiae deletion strains, locus YLR102C, strain apc9, active compounds read low 1.01 | S. cerevisiae deletion strains, locus YLR221C, strain rsa3, active compounds read low 0.995 | S. cerevisiae deletion strains, locus YLR258W, strain gsy2, active compounds read low 1.03 | S. cerevisiae deletion strains, locus YLR262C, strain YPT6 (second series), active compounds read low 0.997 | S. cerevisiae deletion strains, locus YLR262C, strain YPT6, active compounds read low 1.02 | S. cerevisiae deletion strains, locus YLR268W, strain sec22, active compounds read low 1.01 | S. cerevisiae deletion strains, locus YLR320W, strain mms22, active compounds read low 1.02 | S. cerevisiae deletion strains, locus YLR330W, strain CHS5, active compounds read low 1.01 | S. cerevisiae deletion strains, locus YLR342W, strain FKS1 (second series), active compounds read low 1.04 | S. cerevisiae deletion strains, locus YLR342W, strain FKS1, active compounds read low 1.01 | S. cerevisiae deletion strains, locus YLR357W, strain rsc2, active compounds read low 1.01 | S. cerevisiae deletion strains, locus YLR370C, strain arc18, active compounds read low 0.996 | S. cerevisiae deletion strains, locus YLR371W, strain rom2, active compounds read low 1.02 | S. cerevisiae deletion strains, locus YLR384C, strain iki3, active compounds read low 1 | S. cerevisiae deletion strains, locus YLR418C, strain cdc73, active compounds read low 1.02 | S. cerevisiae deletion strains, locus YML016C, strain PPZ1, active compounds read low 1 | S. cerevisiae deletion strains, locus YML032C, strain rad52, active compounds read low 1.02 | S. cerevisiae deletion strains, locus YML120C, strain ndi1, active compounds read low 0.997 | S. cerevisiae deletion strains, locus YML124C, strain tub3, active compounds read low 1 | S. cerevisiae deletion strains, locus YMR058W, strain fet3, active compounds read low 1.01 | S. cerevisiae deletion strains, locus YMR078C, strain ctf18, active compounds read low 1.01 | S. cerevisiae deletion strains, locus YMR125W, strain sto1, active compounds read low 1.01 | S. cerevisiae deletion strains, locus YMR129W, active compounds read low 1 | S. cerevisiae deletion strains, locus YMR205C, strain PFK2, active compounds read low 1.03 | S. cerevisiae deletion strains, locus YMR223W, strain ubp8, active compounds read low 1.01 | S. cerevisiae deletion strains, locus YMR231W, strain pep5, active compounds read low 1.01 | S. cerevisiae deletion strains, locus YMR307W, strain GAS1, active compounds read low 1.08 and 0.984 | S. cerevisiae deletion strains, locus YNL067W, strain RPL9B, active compounds read low 1 | S. cerevisiae deletion strains, locus YNL071W, strain lat1, active compounds read low 1 | S. cerevisiae deletion strains, locus YNL153C, strain GIM3, active compounds read low 1.04 | S. cerevisiae deletion strains, locus YNL175C, strain NOP13, active compounds read low 1.02 | S. cerevisiae deletion strains, locus YNL197C, strain WHI3, active compounds read low 1.01 | S. cerevisiae deletion strains, locus YNL209W, strain ssb2, active compounds read low 1 | S. cerevisiae deletion strains, locus YNL224C, strain SQS1, active compounds read low 1 | S. cerevisiae deletion strains, locus YNL233W, strain BNI4, active compounds read low 0.995 | S. cerevisiae deletion strains, locus YNL248C, strain rpa49, active compounds read low 0.957 | S. cerevisiae deletion strains, locus YNL250W, strain rad50, active compounds read low 1 | S. cerevisiae deletion strains, locus YNL271C, strain bni1, active compounds read low 1.01 | S. cerevisiae deletion strains, locus YNL298W, strain CLA4, active compounds read low 1.02 | S. cerevisiae deletion strains, locus YNL307C, strain MCK1, active compounds read low 1.02 | S. cerevisiae deletion strains, locus YNL322C, strain KRE1 (second series), active compounds read low 0.998 | S. cerevisiae deletion strains, locus YNR049C, strain mso1, active compounds read low 1 | S. cerevisiae deletion strains, locus YNR052C, strain pop2, active compounds read low 1.01 | S. cerevisiae deletion strains, locus YOL006C, strain TOP1, active compounds read low 1 | S. cerevisiae deletion strains, locus YOL012C, strain htz1 1.16 | S. cerevisiae deletion strains, locus YOL147C, strain pex11, active compounds read low 1.01 | S. cerevisiae deletion strains, locus YOR001W, strain rrp6, active compounds read low 0.971 | S. cerevisiae deletion strains, locus YOR061W, strain CKA2, active compounds read low 1.01 | S. cerevisiae deletion strains, locus YOR069W, strain VPS5, active compounds read low 1 | S. cerevisiae deletion strains, locus YOR070C, strain gyp1, active compounds read low 0.999 | S. cerevisiae deletion strains, locus YOR080W, strain dia2, active compounds read low 1.01 | S. cerevisiae deletion strains, locus YOR083W, strain WHI5 (second series), active compounds read low 1.02 | S. cerevisiae deletion strains, locus YOR083W, strain WHI5, active compounds read low 0.962 | S. cerevisiae deletion strains, locus YOR106W, strain vam3, active compounds read low 0.981 | S. cerevisiae deletion strains, locus YOR136W, strain idh2, active compounds read low 1.01 | S. cerevisiae deletion strains, locus YOR144C, strain elg1, active compounds read low 1.01 | S. cerevisiae deletion strains, locus YOR184W, strain ser1, active compounds read low 1.01 | S. cerevisiae deletion strains, locus YOR265W, strain rbl2, active compounds read low 1 | S. cerevisiae deletion strains, locus YOR270C, strain vph1, active compounds read low 0.98 | S. cerevisiae deletion strains, locus YOR290C, strain snf2, active compounds read low 0.992 | S. cerevisiae deletion strains, locus YOR316C, strain cot1, active compounds read low 1.01 | S. cerevisiae deletion strains, locus YPL051W, strain arl3, active compounds read low 0.991 | S. cerevisiae deletion strains, locus YPL078C, strain atp4, active compounds read low 0.981 | S. cerevisiae deletion strains, locus YPL106C, strain sse1, active compounds read low 1.02 | S. cerevisiae deletion strains, locus YPL240C, strain hsp82, active compounds read low 1.01 | S. cerevisiae deletion strains, locus YPR119W, strain clb2, active compounds read low 1.01 | S. cerevisiae deletion strains, locus YPR141C, strain kar3, active compounds read low 1 | S. cerevisiae deletion strains, locus YPR163C, strain tif3, active compounds read low 1.02 | S. cerevisiae deletion strains, locus YPR167C, strain met16, active compounds read low 1.02 | S. cerevisiae deletion strains, strain wtn01, active compounds read low 1.02 | S. cerevisiae strains, strain wild type, active compounds read low 1.01
